Laboratory results published in PubChem BioAssay AID1053124 (Broad Institute, 2014).
Measured potencies and affinities stand elsewhere. The source made the active and inactive calls.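 Rule for the calls: active = cell killing whose fitted half-effect concentration is at most twice the top valid dose tested; inconclusive = flat curve with 30 to 70% killing, or a poor fit; inactive = effect in the rising direction, plus the rest.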

Assay: viability loss in A549 lung cells – cell-based, ATP luminescence, cherry-pick, set 2, cytotoxicity control, dose response (AID 1053124)
Conditions: ATP luminescence (CellTiter-Glo), 72 h; series mostly up to 26 µM

Row | Compound | outcome
1 | CC(C)OP(=O)(O)NC(=O)c1ccccc1 | inactive
2 | CC12CC(c3ccccc3O1)C(C(=O)OCc1ccccc1)C(=O)N2 (stereo not drawn) | inactive
3 | N#CC1=C(N)Oc2cc(O)ccc2C1c1ccc2c(c1)OCO2 (stereo not drawn) | inactive
